# According to PubChem BioAssay (NCATS):
# Records with an inconclusive call do not appear. Where a call stands in place of a potency, no number is given. Calls of active or inactive are those of the source. Calls come from the whole dose curve.
# Columns and labels:
# [1] = Primary qHTS for inhibitors of SARS-S pseudo-typed particle cell entry (AID 1479145); note: nearly all actives have a fitted effect of over 45% in size
# [2] = Primary qHTS for Huh7 cytotoxicity: counterscreen for inhibitors of MERS-S pseudotyped particle cell entry (AID 1479147)
# [3] = Primary qHTS for inhibitors of MERS-S pseudo-typed particle cell entry (AID 1479149); note: nearly all actives have a fitted effect of over 60% in size; note: potency is the fitted concentration of half-maximal effect
# [4] = Primary qHTS for Vero E6 cytotoxicity: counterscreen for inhibitors of SARS-S pseudo-typed particle cell entry (AID 1479150)
SMILES,Potency [1],Potency [2],Potency [3],Potency [4]
CCCCN1C[C@H](O)[C@@H](O)[C@H](O)[C@H]1CO,inactive,inactive,inactive,inactive
CC/C=C(\C(=O)N[C@@H]1C(=O)N2C(C(=O)OCOC(=O)C(C)(C)C)=C(COC(N)=O)CS[C@H]12)c1csc(N)n1,inactive,inactive,inactive,inactive
NC[C@H](O)c1ccc(O)c(O)c1,inactive,inactive,inactive,inactive
CC(C)[N+](C)(CCOC(=O)C1c2ccccc2Oc2ccccc21)C(C)C,inactive,inactive,inactive,inactive
CN(N=O)C(=O)N[C@@H]1[C@@H](O)[C@H](O)[C@@H](CO)O[C@@H]1O,inactive,inactive,inactive,inactive
OC(Cn1cncn1)(Cn1cncn1)c1ccc(F)cc1F,inactive,inactive,inactive,inactive
CC(COc1ccccc1)N(CCCl)Cc1ccccc1 (stereo not drawn),inactive,inactive,inactive,inactive
CC(C)c1nc(CN(C)C(=O)N[C@H](C(=O)N[C@@H](Cc2ccccc2)C[C@H](O)[C@H](Cc2ccccc2)NC(=O)OCc2cncs2)C(C)C)cs1,inactive,inactive,inactive,inactive
CCc1c2c(nc3ccc(OC(=O)N4CCC(N5CCCCC5)CC4)cc13)-c1cc3c(c(=O)n1C2)COC(=O)[C@]3(O)CC,inactive,inactive,10 µM (active),inactive
Cc1cn([C@H]2C=C[C@@H](CO)O2)c(=O)[nH]c1=O,inactive,inactive,inactive,inactive
C[C@@H](O)[C@H]1C(=O)N2C(C(=O)O)=C(S[C@@H]3CN[C@H](C(=O)N(C)C)C3)[C@H](C)[C@H]12,inactive,inactive,inactive,inactive
O=C(OC1C[C@H]2CC[C@@H](C1)[N+]21CCCC1)C(O)(c1ccccc1)c1ccccc1 (stereo partly drawn),inactive,inactive,inactive,inactive
